According to PubChem BioAssay AID1159580 (chemical genetic matrix, 2015):
About 2,000 (36%) of roughly 5,500 compounds were called active. Inconclusive results (about 18%) are left out. No stated cut-off is given here; in the data, active means normalized growth mostly below about 0.91 (no sharp cut-off); inconclusive means no clear call, values can overlap the other calls; inactive means mostly above about 0.92. The list shows a part of the results.

Experiment: chemical genetic growth profiling, strain panel (AID 1159580);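 further: tested at 20 µM; growth read once vehicle control cultures reached saturation at 30 °C; 1 = growth at the plate median or of vehicle wells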
Details: S. cerevisiae deletion strains, growth OD

Measured: normalized growth

C[C@H]1CC[C@@H](C(C)(C)O)CC2=C1CC[C@@H]2C
inactive: locus YAL021C, strain ccr4, stronger effect = lower value 1 | locus YAL026C, strain drs2, stronger effect = lower value 0.984 | locus YAL030W, strain snc1, stronger effect = lower value 0.995 | locus YBL061C, strain skt5, stronger effect = lower value 0.985 | locus YBR009C, strain hhf1, stronger effect = lower value 0.914 | locus YBR023C, strain chs3, stronger effect = lower value 0.959 | locus YBR171W, strain sec66, stronger effect = lower value 0.978 | locus YBR231C, strain swc5, stronger effect = lower value 1.01 | locus YBR279W, strain paf1, stronger effect = lower value 0.996 | locus YCL011C, strain gbp2, stronger effect = lower value 0.982 | locus YCL016C, strain dcc1, stronger effect = lower value 0.976 | locus YCL061C, strain MRC1, stronger effect = lower value 0.995 | locus YCL069W, strain vba3, stronger effect = lower value 0.997 | locus YCR088W, strain abp1, stronger effect = lower value 0.993 | locus YDL005C, strain med2, stronger effect = lower value 0.998 | locus YDL040C, strain nat1, stronger effect = lower value 0.983 | locus YDR001C, strain nth1, stronger effect = lower value 0.988 | locus YDR069C, strain doa4, stronger effect = lower value 0.981 | locus YDR137W, strain rgp1, stronger effect = lower value 0.91 | locus YDR159W, strain sac3, stronger effect = lower value 0.912 | locus YDR297W, strain sur2, stronger effect = lower value 0.988 | locus YDR334W, strain swr1, stronger effect = lower value 1.01 | locus YDR335W, strain msn5, stronger effect = lower value 0.992 | locus YEL003W, strain gim4, stronger effect = lower value 0.984 | locus YEL037C, strain rad23, stronger effect = lower value 0.994 | locus YEL061C, strain CIN8 (second series), stronger effect = lower value 1 | locus YER015W, strain faa2, stronger effect = lower value 1.01 | locus YER016W, strain bim1, stronger effect = lower value 0.967 | locus YER111C, strain swi4, stronger effect = lower value 0.984 | locus YER155C, strain BEM2 (second series), stronger effect = lower value 0.927 | locus YFR010W, strain ubp6, stronger effect = lower value 0.962 | locus YGL167C, strain pmr1, stronger effect = lower value 0.985 | locus YGL173C, strain kem1, stronger effect = lower value 0.961 | locus YGL227W, strain vid30, stronger effect = lower value 0.999 | locus YGL240W, strain doc1, stronger effect = lower value 0.934 | locus YGL253W, strain hxk2, stronger effect = lower value 1 | locus YHR013C, strain ard1, stronger effect = lower value 0.999 | locus YHR027C, strain rpn1, stronger effect = lower value 0.994 | locus YHR142W, strain chs7, stronger effect = lower value 0.884 | locus YJL092W, strain hpr5, stronger effect = lower value 0.995 | locus YJL095W, strain BCK1 (second series), stronger effect = lower value 0.99 | locus YJL095W, strain BCK1, stronger effect = lower value 0.9 | locus YJL115W, strain asf1, stronger effect = lower value 0.994 | locus YJL129C, strain trk1, stronger effect = lower value 0.983 | locus YJL154C, strain vps35, stronger effect = lower value 0.992 | locus YJL164C, strain tpk1, stronger effect = lower value 0.965 | locus YJL166W, strain qcr8, stronger effect = lower value 0.948 | locus YJL187C, strain SWE1, stronger effect = lower value 0.987 | locus YJR066W, strain TOR1, stronger effect = lower value 0.92 | locus YKL160W, strain elf1, stronger effect = lower value 0.979 | locus YKR026C, strain gcn3, stronger effect = lower value 0.97 | locus YKR091W, strain srl3, stronger effect = lower value 0.993 | locus YLL001W, strain dnm1, stronger effect = lower value 0.991 | locus YLL026W, stronger effect = lower value 0.978 | locus YLL041C, strain sdh2, stronger effect = lower value 0.993 | locus YLR027C, strain aat2, stronger effect = lower value 0.979 | locus YLR221C, strain rsa3, stronger effect = lower value 0.924 | locus YLR258W, strain gsy2, stronger effect = lower value 0.971 | locus YLR320W, strain mms22, stronger effect = lower value 0.896 | locus YLR342W, strain FKS1, stronger effect = lower value 0.989 | locus YLR357W, strain rsc2, stronger effect = lower value 0.893 | locus YLR370C, strain arc18, stronger effect = lower value 0.987 | locus YLR384C, strain iki3, stronger effect = lower value 0.995 | locus YML120C, strain ndi1, stronger effect = lower value 0.972 | locus YMR058W, strain fet3, stronger effect = lower value 0.993 | locus YMR125W, strain sto1, stronger effect = lower value 0.977 | locus YMR129W, stronger effect = lower value 0.986 | locus YMR205C, strain PFK2, stronger effect = lower value 0.896 | locus YMR231W, strain pep5, stronger effect = lower value 0.999 | locus YNL071W, strain lat1, stronger effect = lower value 0.952 | locus YNL183C, strain NPR1, stronger effect = lower value 0.869 | locus YNL209W, strain ssb2, stronger effect = lower value 0.995 | locus YNL248C, strain rpa49, stronger effect = lower value 0.983 | locus YNL322C, strain KRE1 (second series), stronger effect = lower value 0.987 | locus YNR049C, strain mso1, stronger effect = lower value 0.995 | locus YOR001W, strain rrp6, stronger effect = lower value 0.958 | locus YOR070C, strain gyp1, stronger effect = lower value 0.978 | locus YOR080W, strain dia2, stronger effect = lower value 1 | locus YOR083W, strain WHI5, stronger effect = lower value 0.975 | locus YOR106W, strain vam3, stronger effect = lower value 0.972 | locus YOR265W, strain rbl2, stronger effect = lower value 0.983 | locus YOR270C, strain vph1, stronger effect = lower value 0.97 | locus YOR290C, strain snf2, stronger effect = lower value 0.925 | locus YPL051W, strain arl3, stronger effect = lower value 0.979 | locus YPL078C, strain atp4, stronger effect = lower value 0.986 | locus YPL106C, strain sse1, stronger effect = lower value 0.889 | locus YPL240C, strain hsp82, stronger effect = lower value 1.01
active: locus YDR195W, strain ref2 0.822 | locus YDR392W, strain spt3, stronger effect = lower value 0.552 | locus YHR030C, strain SLT2, stronger effect = lower value 0.819 | locus YHR079C, strain IRE1, stronger effect = lower value 0.767 | locus YLR113W, strain HOG1, stronger effect = lower value 0.764 | locus YLR262C, strain YPT6 (second series), stronger effect = lower value 0.841 | locus YOR231W, strain MKK1, stronger effect = lower value 0.849 | locus YPL256C, strain CLN2, stronger effect = lower value 0.796
